Consider 40 compounds from PubChem BioAssay (NCATS).

The nature of the experiment: High-throughput drug toxicity screening in the BPDCN cell line Gen2.2 (AID 1224824). Conditions: Gen2.2 BPDCN cells; at 45.8 µM (top of the series). From the text:
Blastic plasmacytoid dendritic cell neoplasm (BPDCN) is a rare, aggressive and largely incurable hematologic malignancy originating from plasmacytoid dendritic cells (pDCs). Although an initial response to chemotherapy is common, BPDCN prognosis is extremely poor and most patients relapse with drug-resistant disease leading to a median overall survival of ~1 year after diagnosis. To explore novel potential therapeutic strategies in BPDCN, we performed a high-throughput drug toxicity screening in BPDCN cell liens, using of a library of 1,912 small molecules, enriched for compounds that are either approved or in early stages of development for cancer therapy.
A total of 500 exponentially growing Gen2.2 cells were seeded per well in 5 uL of media (RPMI + Glutamine, without phenol red plus10% FBS and 1X Pen/Strep) into 1536-well solid white high base tissue culture treated Greiner One Bio Plates (789173-F), using a multidrop combi dispenser and a small sterile cassette. Compounds and controls totaling 23nL per well (negative control DMSO and positive control 9.2 uM Bortezomib-final) were immediately added to the plates using a 1536 head pin tool from Kalypsys. The plates were then covered with stainless steel gasket lids from Kalypsys and incubated for 48 hours at 37C under 95% relative humidity with 5% CO2. After 48 hours, the plates were removed and allowed to reach room temperature before 3 uL of Cell Titer Glo reagent (Promega) were added using an Aurora Flying Reagent Dispenser Bioraptor. The plates were then spun at 1000 rpms to remove bubbles and incubated for 15 minutes at room temperature before reading on a ViewLux using a luminescent filter with a 10 second exposure. The relative luciferase units were used to calculated percent activity using DMSO as 100% and Bortezomib as 0%.
`CC[C@@H](C(N)=O)N1CCCC1=O`: the cell viability, % of control (lower = more cytotoxic) was found to be 211%.
On to `CSCC[C@@H](NC(=O)[C@@H](Cc1ccccc1)NC(=O)CNC(=O)CNC(=O)[C@@H](N)Cc1ccc(O)cc1)C(=O)O`, for which the cell viability, % of control (lower = more cytotoxic) stood at 140%.
As to `CC(C)(C)[C@]1(O)C[C@@H]2OC(=O)C[C@@]23C(=O)O[C@@H]2OC(=O)[C@H](O)C213` (stereo not given in full), the cell viability, % of control (lower = more cytotoxic) is 106%.
`N#C[C@H](O[C@@H]1O[C@H](CO[C@@H]2O[C@H](CO)[C@H](O)[C@H](O)[C@H]2O)[C@H](O)[C@H](O)[C@H]1O)c1ccccc1`: the cell viability, % of control (lower = more cytotoxic) came to 180%.
As for `Cc1c(C(=O)c2cccc3ccccc23)c2cccc3c2n1[C@H](CN1CCOCC1)CO3`, the cell viability, % of control (lower = more cytotoxic) came out at 17.7%.
With `CN1CCN(c2ccc([N+](=O)[O-])c3no[n+]([O-])c23)CC1`, the cell viability, % of control (lower = more cytotoxic) was 4.61%.
In the case of `CC(=O)Nc1ccc(OC[C@](C)(O)C(=O)Nc2ccc([N+](=O)[O-])c(C(F)(F)F)c2)cc1`, the cell viability, % of control (lower = more cytotoxic) amounted to 138%.
`CN[C@@H]1Cc2cccc3[nH]c(=O)n(c23)C1`: the cell viability, % of control (lower = more cytotoxic) was 231%.
As for `C[C@]12CC[C@H]3[C@@H](CCC4=CC(=O)CC[C@@]43C)[C@H]1CC[C@H]2OC(=O)CCC1CCCC1`, the cell viability, % of control (lower = more cytotoxic) turned out to be 94%.
As for `CN(C)[C@@H]1C(=O)C(C(N)=O)=C(O)[C@@]2(O)C(=O)C3=C(O)c4c(O)cccc4[C@@](C)(O)[C@H]3[C@H](O)[C@@H]12`, the cell viability, % of control (lower = more cytotoxic) is 109%.
Consider `C[C@H]1CCCC=CC2C[C@H](O)C[C@@H]2[C@H](O)C=CC(=O)O1` (stereo not given in full), for which the cell viability, % of control (lower = more cytotoxic) worked out at 4.51%.
Turning to `Cc1[nH]nc2ccc(-c3cncc(OC[C@@H](N)Cc4c[nH]c5ccccc45)c3)cc12`, the cell viability, % of control (lower = more cytotoxic) was 1.9%.
As to `CC1=C(O)C(=O)C=C2C1=CC=C1[C@@]2(C)CC[C@@]2(C)[C@@H]3C[C@](C)(C(=O)O)CC[C@]3(C)CC[C@]12C`, the cell viability, % of control (lower = more cytotoxic) came to 12.3%.
In the case of `C[C@]12CC[C@H]3[C@@H](CCC4=CC(=O)CC[C@@]43C)[C@H]1CC[C@H]2O`, the cell viability, % of control (lower = more cytotoxic) was found to be 83.2%.
For the compound `C=C[C@@H]1CN2CCC1C[C@@H]2[C@@H](O)c1ccnc2ccccc12` (stereo not given in full), the cell viability, % of control (lower = more cytotoxic) was 220%.
In the case of `CCC(=O)OC1CCC2C3CCC4=CC(=O)CC[C@@]4(C)C3CC[C@]12C` (stereo not given in full), the cell viability, % of control (lower = more cytotoxic) is 223%.
For `CC(=O)OCC1=C(C(=O)O)N2C(=O)[C@@H](N)[C@@H]2SC1`, the cell viability, % of control (lower = more cytotoxic) turned out to be 68.5%.
Take `C=C1C[C@H]2[C@H]3CCC(=O)[C@@]3(C)CC[C@@H]2[C@@]2(C)C=CC(=O)C=C12`: the cell viability, % of control (lower = more cytotoxic) was 12.4%.
In the case of `COc1ccc(C(=O)c2c(C)n(CCN3CCOCC3)c3cc(I)ccc23)cc1`, the cell viability, % of control (lower = more cytotoxic) was 4.27%.
For `c1ccc(CCCN2CCN(CCOC(c3ccccc3)c3ccccc3)CC2)cc1`, the cell viability, % of control (lower = more cytotoxic) stood at 8.38%.
Take `c1cc2c(cc1[C@H]1OC[C@H]3[C@H]1CO[C@H]3c1ccc3c(c1)OCO3)OCO2`: the cell viability, % of control (lower = more cytotoxic) is 197%.
Consider `CCOC(=O)c1cncn1[C@H](C)c1ccccc1`, for which the cell viability, % of control (lower = more cytotoxic) amounted to 124%.
With `CC(C)(O)C(=O)Nc1ccc([N+](=O)[O-])c(C(F)(F)F)c1`, the cell viability, % of control (lower = more cytotoxic) is 21%.
Take `C1=C2CCCN[C@H]2[C@@H]2C[C@H]1[C@@H]1CCCCN1C2`: the cell viability, % of control (lower = more cytotoxic) was determined as 131%.
As for `CC(C)N(CCNC(=O)CN1CCCC1=O)C(C)C`, the cell viability, % of control (lower = more cytotoxic) worked out at 108%.
For the compound `CCNC(=O)CC1N=C(c2ccc(Cl)cc2)c2cc(OC)ccc2-n2c(C)nnc21` (stereo not given), the cell viability, % of control (lower = more cytotoxic) was found to be 15.2%.
The figure for `CCCCCC[C@H]1C(=O)O[C@H](C)[C@H](NC(=O)c2cccc(NC=O)c2O)C(=O)O[C@@H](C)[C@@H]1OC(=O)CC(C)C` is 177%; for `C[C@]12CCC(=O)C(O)=C1CC[C@@H]1[C@H]3CCC(=O)[C@@]3(C)CC[C@@H]12` it is 78%; for `COc1cccc2c1[C@]13CCN(CC4CC4)[C@H](C2)[C@]1(OC)CCC(=O)C3` it is 99.3%.
For `O=C1CCC[C@@H]2[C@H]3CCCN4CCC[C@@H](CN12)[C@@H]34`, the cell viability, % of control (lower = more cytotoxic) was 219%.
As for `COC1=CC(C)=C[C@@H](C)[C@@H](O)[C@@H](C)CC(C)=CC=C[C@H](OC)[C@H]([C@@H](C)[C@@H](O)[C@H](C)[C@@]2(O)C[C@@H](O)[C@H](C)[C@@H](C(C)C)O2)OC1=O`, the cell viability, % of control (lower = more cytotoxic) was 67.2%.
As for `COC(=O)[C@@H](N)CCCN=C(N)N[N+](=O)[O-]`, the cell viability, % of control (lower = more cytotoxic) came to 113%.
Take `Oc1ccc2c3c1O[C@H]1c4[nH]c5c(c4C[C@@]4(O)[C@@H](C2)N(CC2CC2)CC[C@]314)C[C@@]1(O)[C@H]2Cc3ccc(O)c4c3[C@@]1(CCN2CC1CC1)[C@H]5O4`: the cell viability, % of control (lower = more cytotoxic) was found to be 143%.
As for `CC1(N2CCC(n3c([C@@H]4CCCNC4)nc4ccccc43)CC2)CCCCCCC1`, the figure is 17.2%; as for `O=c1cccc2n1CC1CNC[C@H]2C1`, 51.5%; as for `O=S(=O)(F)Cc1ccccc1`, 76.9%.
On to `CC(=CCCC1=CCC(C2=CC(=O)OC2O)OC1O)CCC1=C(C)CCCC1(C)C` (stereo not given), for which the cell viability, % of control (lower = more cytotoxic) stood at 124%.
The figure for `COc1ccc2c(c1)CN(C)CC2c1ccc(Cl)c(Cl)c1` (stereo not given) is 41%; for `Cc1ccccc1-n1c(Cn2cnc3c(N)ncnc32)nc2cccc(C)c2c1=O` it is 68.3%.
Turning to `CC(O)=C(C#N)C(=O)Nc1cc(Br)ccc1Br`, the cell viability, % of control (lower = more cytotoxic) amounted to 79.3%.
